Some compounds were tested as several samples or in several runs, with calls that do not always agree. Calls of active or inactive are those of the source. The calls were made as follows: active = hit-call score of the fitted dose curve at least 0.9, where 1 is the maximum; inactive = score below 0.9.

Read-out in test [1]: Monocyte Chemoattractant Protein-1 (MCP1), CCL2 (gene 6347)
The test can be described thus: BSK_hDFCGF_MCP1: BioMAP Diversity Plus: hDFCGF Assay for Monocyte Chemoattractant Protein-1 (MCP1) Biomarker Activity (AID 2284285). To be noted: primary human foreskin fibroblasts. In a few lines: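 MCP-1 ELISA readout was taken 24 hours after dosing primary human dermal fibroblasts in the hDFCGF system, with DMSO as baseline. Parallel sulforhodamine B staining of total protein tracked overt cytotoxicity.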

Read-out in test [2]: Vascular cell adhesion molecule 1 (VCAM1), VCAM1 (gene 7412)
Put plainly: BSK_IMphg_VCAM1: BioMAP Diversity Plus: IMphg Assay for Vascular cell adhesion molecule 1 (VCAM1) Biomarker Activity (AID 2284286). To be noted: primary human endothelial cells with macrophages. In a few lines:
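ELISA read-out of VCAM-1 on venular endothelial cell/macrophage co-cultures at 24 h post-treatment, with DMSO as baseline and positive-direction fitting. Parallel sulforhodamine B total-protein staining (560 nm) served as the overt cytotoxicity measure.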

Read-out in test [3]: Intercellular Adhesion Molecule 1 (ICAM1), ICAM1 (gene 3383)
The test can be described thus: BSK_hDFCGF_ICAM1: BioMAP Diversity Plus: hDFCGF Assay for Intercellular Adhesion Molecule 1 (ICAM1) Biomarker Activity (AID 2284287). As to conditions: primary human foreskin fibroblasts. The method, boiled down:
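ICAM-1 ELISA readout 24 h after dosing, DMSO as baseline, in human dermal foreskin fibroblast cultures. Cytotoxicity checked in parallel wells by SRB staining (0.1% SRB, 10% TCA fixation, 560 nm).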

Read-out in the next test: CD40, CD40 (gene 958)
The test can be described thus: BSK_IMphg_CD40: BioMAP Diversity Plus: IMphg Assay for CD40 Biomarker Activity (AID 2284288). As to conditions: primary human endothelial cells with macrophages. In a few lines:
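ELISA read-out of cell-surface CD40 at 24 h in human venular endothelial cell/macrophage co-cultures. Activity fitted in the positive direction against DMSO; parallel SRB staining (560 nm) gauges overt cytotoxicity.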

Read-out in test [4]: Interleukin-1 alpha (IL1a), IL1A (gene 3552)
Put plainly: BSK_IMphg_IL1a: BioMAP Diversity Plus: IMphg Assay for Interleukin-1 alpha (IL1a) Biomarker Activity (AID 2284290). As to conditions: primary human endothelial cells with macrophages. The method, boiled down: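 IL-1α is quantified by ELISA at 24 h in the endothelial/macrophage IMphg co-culture, with gain of signal fitted relative to DMSO. Parallel SRB total-protein staining flags overt toxicity.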

Read-out in test [5]: Macrophage colony-stimulating factor (MCSF), CSF1 (gene 1435)
Put plainly: BSK_IMphg_MCSF: BioMAP Diversity Plus: IMphg Assay for Macrophage colony-stimulating factor (MCSF) Biomarker Activity (AID 2284293). As to conditions: primary human endothelial cells with macrophages. The method, boiled down: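 M-CSF was measured by ELISA in human venular endothelial cell/macrophage co-cultures dosed for 24 hours. Sulforhodamine B staining of parallel cultures assessed cytotoxicity; data fitted against DMSO baseline.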

Read-out in test [6]: Interleukin-10 (IL10), IL10 (gene 3586)
Put plainly: BSK_IMphg_IL10: BioMAP Diversity Plus: IMphg Assay for Interleukin-10 (IL10) Biomarker Activity (AID 2284294). As to conditions: primary human endothelial cells with macrophages. In a few lines:
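IL-10 read by ELISA after 24 h chemical exposure of primary human venular endothelial cell/macrophage cocultures, with DMSO as baseline. Parallel SRB staining (560 nm) gauged overt cytotoxicity.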

A short description of test [7]: BSK_IMphg_SRB.Mphg: Macrophage Viability Assessment in the BioMAP Diversity Plus: IMphg Assay (AID 2284295). As to conditions: primary human endothelial cells with macrophages. In a few lines:
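Cytotoxicity read-out: parallel cultures fixed with 10% TCA, stained with 0.1% sulforhodamine B, read at 560 nm. System combines venular endothelium and macrophages; sampled 24 h post-dosing, fitted positively relative to DMSO control.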

Read-out in test [8]: Thrombomodulin, THBD (gene 7056)
Put plainly: BSK_LPS_Thrombomodulin: BioMAP Diversity Plus: LPS Assay for Thrombomodulin Biomarker Activity (AID 2284296). As to conditions: primary human HUVEC with PBMC. The method, boiled down: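 Thrombomodulin on the surface of LPS-activated endothelial/PBMC co-cultures was quantified by ELISA at 24 hours post-dosing, with DMSO as baseline. Parallel SRB total-protein staining flagged overt cytotoxicity.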

Read-out in the next test: CD69, CD69 (gene 969)
Put plainly: BSK_LPS_CD69: BioMAP Diversity Plus: LPS Assay for CD69 Biomarker Activity (AID 2284303). As to conditions: primary human HUVEC with PBMC. The method, boiled down:
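CD69 surface levels were read by ELISA after 24 h chemical treatment of an LPS-stimulated HUVEC plus PBMC co-culture; positive-direction fit against DMSO vehicle.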

Read-out in test [9]: E-selectin (Homo sapiens) (UniProt P16581)
Put plainly: BSK_IMphg_ESelectin: BioMAP Diversity Plus: IMphg Assay for Eselectin Biomarker Activity (AID 2284291). To be noted: primary human endothelial cells with macrophages. The method, boiled down: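 Analysed against DMSO baseline in the positive fitting direction, this endpoint is an ELISA read of E-selectin. It comes from human venular endothelial cells co-cultured with macrophages, sampled 24 h post-dose.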

Test [10] in a line: IUF_NPC2c_oligodendrocyte_migration_120hr: Leibniz Research Institute for Environmental Medicine (IUF) 120-hour Neural Progenitor Cell Migration Assay for Oligodendrocyte Migration (NPC2c) (AID 2284297).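 Also: O4-positive oligodendrocyte migration distance divided by radial glia migration distance.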 The method, boiled down:
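Primary hNPC spheres migrating on extracellular matrix, exposed five days to a 7-point dilution series with solvent control. Oligodendrocyte migration was scored by high-content imaging of O4 immunostaining and expressed relative to radial glia distance.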

Test [11] in a line: IUF_NPC2a_radial_glia_migration_120hr: Leibniz Research Institute for Environmental Medicine (IUF) 120-hour Neural Progenitor Cell Migration Assay for Radial Glia Migration (NPC2a) (AID 2284298). In a few lines: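 In this multiplexed test, fetal hNPC spheres migrate radially on poly-D-lysine/laminin in N2 medium (37C, 5% CO2, pH 7.2-7.6) under continuous compound exposure over five days. Migration is scored at 120 h from automated Hoechst nuclear imaging.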

Test [12] is described as follows: IUF_NPC2a_radial_glia_migration_72hr: Leibniz Research Institute for Environmental Medicine (IUF) 72-hour Neural Progenitor Cell Migration Assay for Radial Glia Migration (NPC2a) (AID 2284299). The method, boiled down:
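Readout: mean of four manual brightfield measurements of radial glia migration distance (um) at 72 h. hNPC spheres (0.3 mm) exposed to 7 compound concentrations plus solvent control on PDL/laminin, 37C, 5% CO2; activity fitted relative to DMSO.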

A short description of test [13]: IUF_NPC2b_neuronal_migration_120hr: Leibniz Research Institute for Environmental Medicine (IUF) 120-hour Neural Progenitor Cell Migration Assay for Neuron Migration (NPC2b) (AID 2284300). The method, boiled down:
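Neurons identified by TUBB3 immunostaining and Hoechst nuclei; migration distance measured automatically on fixed wells at 120 h, normalized to glia migration. Exposure spanned five days of differentiation in N2 medium, seven test concentrations.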

Test [14] is described as follows: IUF_NPC3_neuronal_differentiation_120hr: Leibniz Research Institute for Environmental Medicine (IUF) 120-hour Neuronal Differentiation Assay (NPC3) (AID 2284301). In a few lines:
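Value is percent TUBB3-positive neurons among Hoechst-stained nuclei in the migration area, scored by trained CNN after 120 h differentiation. Primary hNPC spheres on poly-D-lysine/laminin, N2 medium, continuous dosing from day 0, half-refeed day 3; DMSO reference.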

Test [15] in a line: IUF_NPC4_neurite_length_120hr: Leibniz Research Institute for Environmental Medicine (IUF) 120-hour Neuronal Morphology Assay for Neurite Length (NPC4) (AID 2284302). The method, boiled down: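 Neurite length, the mean in um across TUBB3-stained neurons, is derived by skeletonization of high-content images after 120 h differentiation. Compound exposure, 7 concentrations plus solvent control, ran from plating of hNPC spheres on poly-D-lysine/laminin, with medium half-replaced on day 3.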

E-selectin (Homo sapiens), sequence (P16581 whole entry, looked up): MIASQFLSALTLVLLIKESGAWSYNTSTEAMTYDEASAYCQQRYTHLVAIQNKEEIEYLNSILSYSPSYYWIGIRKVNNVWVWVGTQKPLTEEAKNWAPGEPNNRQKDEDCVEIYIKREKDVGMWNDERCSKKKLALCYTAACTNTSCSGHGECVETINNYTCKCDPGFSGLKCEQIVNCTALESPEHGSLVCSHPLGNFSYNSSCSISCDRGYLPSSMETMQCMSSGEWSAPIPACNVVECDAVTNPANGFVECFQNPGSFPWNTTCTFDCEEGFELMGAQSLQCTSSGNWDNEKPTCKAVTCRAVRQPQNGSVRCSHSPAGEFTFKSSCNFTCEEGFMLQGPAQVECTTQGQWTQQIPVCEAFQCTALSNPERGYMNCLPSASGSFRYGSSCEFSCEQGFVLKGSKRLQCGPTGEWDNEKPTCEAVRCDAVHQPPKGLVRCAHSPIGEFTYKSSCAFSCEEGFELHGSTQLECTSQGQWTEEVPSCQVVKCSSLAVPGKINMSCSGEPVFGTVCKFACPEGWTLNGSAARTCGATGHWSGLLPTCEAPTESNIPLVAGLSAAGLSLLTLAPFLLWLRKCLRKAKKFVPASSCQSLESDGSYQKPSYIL

Regarding `OCC(F)(F)C(F)(F)C(F)(F)C(F)F`, the outcome is “inactive” in test [1]; “inactive” in [2]; “inactive” in test [3]; “inactive” in the test with CD40, CD40 (gene 958); “inactive” in [4]; “inactive” in test [5]. Also, the outcome in test [6] is “inactive”; in [7], “inactive”; in test [8] it was “inactive”; with CD69, CD69 (gene 969) it was “inactive”.

With `O=C(O)C(F)(F)C(F)(F)OC(F)(F)F`, the outcome was “inactive” in test [1]; “inactive” in test [2]; “inactive” in test [3]; “inactive” with CD40, CD40 (gene 958); “inactive” in [4]; “inactive” in test [9]. Further, the outcome in test [5] is “inactive”; in test [6] it was “inactive”; in test [7], “inactive”; in test [8] it was “inactive”; with CD69, CD69 (gene 969), “inactive”.

On to `O=S(=O)(O)C(F)(F)C(F)(F)C(F)(F)C(F)(F)C(F)(F)C(F)(F)C(F)(F)F`, for which the outcome in test [1] was “inactive”; in test [2], “inactive”; in test [3], “inactive”; with CD40, CD40 (gene 958), “inactive”; in test [4] it was “inactive”; in test [5], “inactive”. Also, the outcome in [6] is “inactive”; in test [7] it was “inactive”; in [8], “inactive”; with CD69, CD69 (gene 969), “inactive”. Besides, in test [6], the AC50 – broadly, the concentration giving half of the maximal activity seen – was 13.3 µM (active).

`C=CC(F)(F)C(F)(F)C(F)(F)C(F)(F)C(F)(F)C(F)(F)C(F)(F)C(F)(F)F`: the outcome in [1] is “inactive”; in test [2] it was “inactive”; in [3], “inactive”; with CD40, CD40 (gene 958), “inactive”; in test [4], “inactive”; in [5], “inactive”. In addition, the outcome is “inactive” in test [6]; “inactive” in test [7]; “inactive” in test [8]; “inactive” with CD69, CD69 (gene 969).

For `C=C(C)C(=O)OCC(F)(F)C(F)(F)C(F)(F)C(F)(F)C(F)(F)C(F)(F)C(F)(F)F`, the outcome is “inactive” in [1]; “inactive” in test [2]; “inactive” in test [3]; “inactive” with CD40, CD40 (gene 958); “inactive” in [4]; “inactive” in [5]. The outcome in test [6] was “inactive”; in test [7] it was “inactive”; in test [8], “inactive”; with CD69, CD69 (gene 969), “inactive”. The figures for the AC50 in test [6] and in test [7] were 3.33 µM (active) and 0.0248 µM (active), respectively.

Regarding `OCCCC(F)(F)C(F)(F)C(F)(F)F`, the outcome was “inactive” in test [1]; “inactive” in test [2]; “inactive” in [3]; “inactive” with CD40, CD40 (gene 958); “inactive” in test [4]; “inactive” in test [5]. For the same compound, the outcome in test [6] is “inactive”; in test [7], “inactive”; in [8], “inactive”; with CD69, CD69 (gene 969), “inactive”.

As for `O=C(O)C(F)(OC(F)(F)C(F)(OC(F)(F)C(F)(F)C(F)(F)F)C(F)(F)F)C(F)(F)F` (stereo not given), the outcome in test [1] is “inactive”; in test [2] it was “inactive”; in test [3] it was “inactive”; with CD40, CD40 (gene 958), “inactive”; in [4] it was “inactive”; in test [5], “inactive”. Also, the outcome in [6] was “inactive”; in [7], “inactive”; in [8] it was “inactive”; in the test with CD69, CD69 (gene 969), “inactive”.

In the case of `OC[C@@H](O)[C@@H](O)[C@H](O)[C@@H](O)CO`, the result in test [10], in test [11], in test [12], in [13], in test [14] and in test [15] was inactive.
